Data on nine compounds can be found in PubChem BioAssay AID652106 (National Center for Advancing Translational Sciences (NCATS), 2013).

Structures are written as SMILES. Out of some 370,000 compounds screened, about 500 (0.14%) were called active. Where a call stands in place of a potency, no number is given. Inconclusive results (about 2%) are left out. The call rests on the fitted dose curve; in most records, active means well fitted activation curve with a large enough effect; inconclusive means small, poorly fitted or top-dose-only effect; inactive means no such curve, though single readings can be large or run the other way. Only a selection was taken, and actives are over-represented in it overall.
Potency means the concentration at half of the fitted maximal effect.

The assay is described as follows: qHTS of alpha-syn Inhibitors. Further: nearly all actives have a fitted effect of over 65% in size. Conditions: Yeast expressing alpha-synuclein, BacTiter-Glo, 24 h; Potency: growth rescue; series mostly up to 46.1 µM. The source says:
The goal of this project is to identify new chemical probes capable of reversing the toxicity associated with the Parkinson disease-related protein, alpha-synuclein. Compounds will be selected on their ability to restore growth in yeast cells expressing toxic levels of alpha-synuclein. These compounds will provide a complementary approach to deciphering the tangled mechanisms of toxicity and protection that we have uncovered through genome-wide genetic screens and are beginning to uncover in a large-scale proteomics analysis with mass spectroscopy. To this end, a miniaturized assay was developed to be screened against the Molecular Libraries Small Molecule Repository (MLSMR) to discover alpha-synuclein inhibitors. Please note that in the set-up this yeast-based assay compounds that inhibit as alpha-syn, have a read-out as activators. NIH Chemical Genomics Center [NCGC] NIH Molecular Libraries Probe Centers Network [MLPCN] MLPCN Grant: NS060957 Assay Submitter (PI): Susan Lindquist, Whitehead Institute/MIT
Dispense 2.5 microL yeast galactose medium per 1536-well plate, pin compound, dispense 2.5 microL alpha-synuclein expressing yeast in galactose medium at OD600=0.02 (pregrown in raffinose medium to mid-log phase) per well, incubate for 24 hr at 30 deg C, and cell growth will be measured using 5 microL of Bactiter/Glo reagent to entire plate and read using Luminescence Protocol in ViewLux.
In general terms: In qHTS, concentration-response curves come from the screen itself.
Regarding `C[C@@H]1C[C@@H]2O[C@H]2/C=C\C=C\C(=O)Cc2c(Cl)c(O)cc(O)c2C(=O)O1`, the Potency was 7.94 µM (active).

As to `O=C(NCC1=C(c2ccc3ccccc3c2)C[C@@H]2CC[C@H]1N2Cc1ccco1)c1cccs1`, the Potency is 3.55 µM (active).

Turning to `O=C(O)/C=C/c1ccc2c(c1)OCO2`, the Potency result is “inactive”.

Consider `N#Cc1c(Cl)c(Cl)c(Cl)c(C#N)c1Cl`, for which the Potency entry is “inactive”.

`CC(=O)c1c(O)c(C)c(O)c(Cc2c(O)c3c(c(C(=O)/C=C/c4ccccc4)c2O)OC(C)(C)C=C3)c1O`: the Potency entry was “inactive”.

As to `COc1ccc(NC(=O)Nc2cccc3cccnc23)cc1`, the Potency entry is “inactive”.

On to `c1ccc(Cc2nn3c(Cn4cnc5ccccc54)nnc3s2)cc1`, for which the Potency entry is “inactive”.

As for `CC(=O)NCC1=C(c2ccc3ccccc3c2)C[C@@H]2CC[C@H]1N2Cc1ccco1`, the Potency entry is “inactive”.

Take `Cc1ncoc1C(=O)NCC1=C(c2cccc3ccccc23)C[C@@H]2CC[C@H]1N2Cc1ccco1`: the Potency result was “inactive”.
